Where “and” joins values, the source holds several entries; their conditions need not be identical. Equal values may be shown once. Results filed as inconclusive are left out. For some of these results: Entries with a potency or affinity are not part of this list. Calls of active or inactive are those of the source. Unless noted, no stated cut-off is given here; in the data, active means parasite load remaining mostly below about 12% (no sharp cut-off); inactive means mostly above about 10%.

This is an account of results in PubChem BioAssay.

Assay [1] can be described thus: polyglutamine-triggered caspase-3 activation inhibitors, cell-based (AID 1583). The following applies: polyglutamine-induced caspase-3 activation, cell assay; stronger effect = higher value;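 tested at 10 µM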.
A short description of assay [2]: suppressors of polyQ aggregation in yeast, 75Q-TubU reporter (AID 1593). The following applies: Yeast 75Q polyglutamine aggregation reporter.
The nature of assay [3]: rescue of polyQ-huntingtin neuronal dysfunction in worms, whole organism, C. elegans mechanosensory neurons, N-terminal huntingtin (AID 1599). The following applies: touch response, stronger effect = higher value.
Assay [4] in a line: inhibitors of mitochondrial cytochrome c release, biochemical, purified mitochondria (AID 1603).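 Further: mouse liver mitochondria challenged with calcium chloride; signal normalized to the plate average as 100%.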 The conditions noted are these: stronger effect = lower value.
A short description of assay [5]: inhibitors of polyQ protein aggregation (AID 1604). The following applies: polyglutamine-induced protein aggregation inhibition assay; stronger effect = higher value; tested at 2.5 µM.
Assay [6] can be described thus: protection against mutant huntingtin cytotoxicity, PC12 cells, LDH release (AID 1610). The conditions noted are these: PC12 mutant huntingtin toxicity, final LDH at 4 uM, stronger effect = lower value.
A short description of assay [7]: enhancers of glutamate uptake in motor neurons, MN-1 cell line (AID 1612).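 Further: tested at 1 µM final; 0% = mean of DMSO vehicle wells on each plate; positive means more glutamate uptake than control and negative means less.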 The following applies: MN-1 motor neuron cells, stronger effect = higher value.
Assay [8] in a line: reducers of polyQ inclusions in PC12 cells, cell-based, NGF-treated PC12, GFPQ80 (AID 1614).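 Further: lower means fewer inclusions and 0 means no inclusions at all.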 The conditions noted are these: PC12 NGF-treated GFP-polyQ80 inclusion reduction.
Assay [9] can be described thus: suppressors of polyglutamine aggregation in yeast, 75Q-TubH (AID 1616). The following applies: S. cerevisiae 75Q-TubH polyglutamine aggregation suppression; stronger effect = higher value.
Assay [10] in a line: liver-stage malaria parasite growth inhibition, primary screen, cell-based, HepG2, luciferase luminescence, HepG2 viability (AID 624349).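 Further: 100% = mean of DMSO negative control wells on the same plate.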 The conditions noted are these: P. berghei liver stage in HepG2, luciferase luminescence, concentration not given here; parasite load remaining: stronger effect = lower value; viability: measured here: HepG2 viability without parasites.
Assay [11] can be described thus: differential killing of epithelial or mesenchymal cells, primary screen, imaging, PC-3E GFP, TEM4-18 mCherry, co-culture (AID 1345086;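 active means compounds killing one labelled cell type while sparing the other, by normalised counts and ratio limits, not self-fluorescent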;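 on all read-outs here: cells exposed to compound for 72 h before imaging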;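 on red/green cell ratio (normalised): normalised mesenchymal count divided by normalised epithelial count so high means epithelial killing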). The following applies: imaging cell counts, at 1 µM; for red/green cell ratio (normalised): actives lie on both sides.
In assay [12] the test system is Aerobactin synthetase IucA (Klebsiella pneumoniae hvKP1). The assay is described as follows: Biochemical IucA enzyme inhibition primary screen of the Spectrum library (AID 1346200; call rule not given here;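 further: 100% = wells without compound and 0% = wells lacking enzyme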). The conditions noted are these: malachite green pyrophosphate, A620, at 8 µM, stronger effect = lower value.
Assay [13] can be described thus: sensitizers of A549 cells to miR-34 induction, primary screen, imaging, A549 dox-inducible miR-34, nuclei and caspase counts (AID 1347080;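 active means compounds whose cell count with miR-34 switched on is under 0.7 times the count with it off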). The conditions noted are these: A549 miR-34 inducible, Hoechst nuclei count, 48 h.
A short description of assay [14]: growth inhibition of DIPG glioma cells, dose response, cell-based, SU-DIPG-XVII, MIPE5.0, CellTiter-Glo, qHTS (AID 1347060; cut-off not given, nearly all actives have AC50 up to about 26 µM). The following applies: SU-DIPG-XVII viability, CellTiter-Glo ATP luminescence. (In general: ATP-based viability assays read luminescence as a measure of living cells.)
Assay [15] can be described thus: growth inhibition of DIPG glioma cells, dose response, cell-based, JHH-DIPG-1, MIPE4.0, CellTiter-Glo, qHTS (AID 1347062; cut-off not given, nearly all actives have AC50 up to about 27 µM). The following applies: JHH-DIPG-1 viability, CellTiter-Glo ATP luminescence.
The nature of assay [16]: growth inhibition of DIPG glioma cells, dose response, cell-based, SU-DIPG-XIII, MIPE5.0, CellTiter-Glo, qHTS (AID 1347064; cut-off not given, nearly all actives have AC50 up to about 23 µM). The conditions noted are these: SU-DIPG-XIII viability, CellTiter-Glo ATP luminescence.
A short description of assay [17]: viability loss in pontine glioma line – cell-based, SU-DIPG-XXV, MIPE5.0, CellTiter-Glo, qHTS, dose response (AID 1347065; cut-off not given, nearly all actives have AC50 up to about 26 µM;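 further: cells exposed to compound for 48 hours before ATP readout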). The conditions noted are these: CellTiter-Glo ATP luminescence.
A short description of assay [18]: SU-DIPG-VI glioma cell viability, MIPE4.0 library, CellTiter-Glo luminescence, qHTS (AID 1347066; cut-off not given, nearly all actives have AC50 up to about 30 µM;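 further: cells exposed to compound for 48 hours before readout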). The following applies: CellTiter-Glo ATP luminescence.
Setting [19] is: measured here: epithelial PC-3E GFP cell survival.
[20] abbreviates: measured here: mesenchymal TEM4-18 mCherry cell survival.
Where [21] appears, read: measured here: relative caspase fold change +Dox/-Dox.
Where [22] appears, read: measured here: total cells with miR-34 induction, stronger effect = lower value.
Where [23] appears, read: measured here: total cells without miR-34 induction.

By inhibition is commonly meant the share of the control response that was lost under treatment. As usually defined, the viability is a read-out of living cells in per cent, often relative to untreated cells. In assay [1], `C=C[C@H]1CN2CC[C@H]1C[C@@H]2[C@H](O)c1ccnc2ccccc12` showed an inhibition of 15.4%. In assay [2], this molecule yielded a score of 1.55. In addition, the rescue above control in [3] stood at 3.43. The cytochrome c release ratio in assay [4] came to 0.96. In addition, the inhibition of aggregation in assay [5] is -10.6%. The same molecule showed a normalised LDH release in [6] of 0.806. The glutamate uptake change in assay [7] stood at 4.38%. The molecule further had an inclusion score in [8] of 2. Further, the aggregation suppression score in assay [9] was 1.26. Besides, in assay [10], the parasite load remaining is 84.2% (inactive) and 28.1% (inactive). In addition, the viability in assay [10] is 73.3% and 88.8%. The red/green cell ratio (normalised) in [11] was 1.26 (inactive). The normalised cell number in [11] (setting [19]) was 0.87; in assay [11] (setting [20]), 1.1. Moreover, the activity remaining in assay [12] was 125% (inactive). Also, the fold change in assay [13] (stronger effect = lower value) is 0.93 (inactive); in assay [13] (setting [21]) it was 2.81. For the same molecule, the cell count turned out to be 12200 in assay [13] (setting [22]) and 13100 in assay [13] (setting [23]).
Regarding `COC[C@]12CN(C=O)C3[C@@H]4[C@H](OC)C1[C@]3(C1CC3(O)C(OC)C(O)C4(OC(C)=O)C1C3OC(=O)c1ccccc1)[C@@H](OC)C[C@H]2O` (stereo partly drawn), in assay [11], the red/green cell ratio (normalised) was 1 (inactive). In addition, the normalised cell number in assay [11] (setting [19]) and in assay [11] (setting [20]) was 1.06 each time. The activity remaining in [12] is 118% (inactive).
`C#CC1(O)CCC2C3CCC4=CC(=O)CCC4(C)C3CCC21C` (stereo not drawn) displayed an inhibition in assay [1] of 4.95%. Further, the score in [2] amounted to 0.22. In assay [3], this molecule displayed a rescue above control of 3.19. In addition, the cytochrome c release ratio in [4] stood at 0.95. For the same molecule, in assay [5], the inhibition of aggregation is 63.6%. Also, in [7], the glutamate uptake change was determined as 12.9%. The same molecule yielded an inclusion score in assay [8] of 2. Also, the aggregation suppression score in [9] amounted to 1.19. In assay [10], the parasite load remaining is 62% (inactive) and 21.3% (inactive). In addition, the viability in [10] is 93.9% and 81%. Further, the red/green cell ratio (normalised) in [11] is 0.77 (inactive). The results for the normalised cell number in assay [11] (setting [19]) and in assay [11] (setting [20]) were 1.21 and 0.93, respectively. Moreover, in assay [12], the activity remaining was 112% (inactive). In addition, the molecule was called inactive in [14], in assay [15], in [16], in assay [17] and in [18]. For the same molecule, the fold change is 0.935 (inactive) in assay [13] (stronger effect = lower value) and 2.1 in [13] (setting [21]). The figures for the cell count in [13] (setting [22]) and in [13] (setting [23]) were 10400 and 11100, respectively.
Regarding `C=C[C@H]1CN2CC[C@H]1C[C@@H]2[C@@H](OC(=O)OCC)c1ccnc2ccc(OC)cc12`, the inhibition in assay [1] is 11.7%. The molecule also displayed a score in [2] of 1.24. The molecule also returned a rescue above control in [3] of 17. Further, the cytochrome c release ratio in assay [4] was 1.43. For the same molecule, the inhibition of aggregation in assay [5] turned out to be 70.5%. Besides, in assay [7], the glutamate uptake change worked out at 9.82%. For the same molecule, the aggregation suppression score in [9] amounted to 1.15. In assay [10], the parasite load remaining was 53% (inactive). Further, the viability in assay [10] amounted to 91.4%. Besides, the red/green cell ratio (normalised) in [11] is 1.15 (inactive). Besides, the normalised cell number amounted to 0.67 in assay [11] (setting [19]) and 0.77 in assay [11] (setting [20]). Further, the activity remaining in assay [12] was 98.2% (inactive). Also, the fold change in assay [13] (stronger effect = lower value) is 0.94 (inactive); in assay [13] (setting [21]) it was 1.23. The cell count in [13] (setting [22]) is 11100; in assay [13] (setting [23]) it was 11800.
`CC(CO)NC(=O)C1C=C2c3cccc4[nH]cc(c34)C[C@H]2N(C)C1` (stereo partly drawn): in assay [10], the parasite load remaining was 81.6% (inactive) and 59.7% (inactive). Also, in assay [10], the viability was 72.8% and 111%. For the same molecule, the red/green cell ratio (normalised) in assay [11] is 1.15 (inactive). Also, the normalised cell number amounted to 0.77 in assay [11] (setting [19]) and 0.88 in assay [11] (setting [20]). Also, the activity remaining in assay [12] is 98.2% (inactive). In addition, the fold change was 0.895 (inactive) in assay [13] (stronger effect = lower value) and 3.49 in assay [13] (setting [21]). Moreover, the cell count was 11100 in assay [13] (setting [22]) and 12400 in [13] (setting [23]).
